Laboratory results published in PubChem BioAssay (NCI).
About 79,000 compounds went through this panel and 15% of them were active in at least one assay; those are over-represented in the sample as a whole. Active and inactive are the calls of the source. Cut-off read from the data, not from the text of the source: active = growth inhibition above about 70%; inactive = the rest.

Key:
[1] = NCI Yeast Anticancer Drug Screen. Data for the rad50 strain (AID 155);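 note: 0% = growth of vehicle-only cultures of the same strain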; conditions: S. cerevisiae rad50 strain growth inhibition, active compounds read high
Method in brief: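 Genetically altered yeast (DNA repair pathway); compound treatment; growth inhibition vs vehicle ctrl.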

[2] = NCI Yeast Anticancer Drug Screen. Data for the mec2-1 strain (AID 157); conditions: S. cerevisiae mec2-1 strain, active compounds read high
Method in brief: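 Readout is yeast growth inhibition, normalised to vehicle-treated controls, in the mec2-1 strain exposed to compound.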

[3] = NCI Yeast Anticancer Drug Screen. Data for the sgs1 mgt1 strain (AID 161);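 note: 0% = growth of cultures given vehicle only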; conditions: S. cerevisiae sgs1 mgt1 strain, active compounds read high
Method in brief: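 Yeast cells carrying a defined DNA-repair defect were exposed to test compounds. Growth inhibition was measured relative to vehicle-treated controls.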

[4] = NCI Yeast Anticancer Drug Screen. Data for the cln2 rad14 strain (AID 165);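 note: 0% = growth equal to vehicle treated cultures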; conditions: S. cerevisiae cln2 rad14 strain, active compounds read high
Method in brief: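 Relative to vehicle controls, growth inhibition of compound-treated cln2 rad14 yeast was recorded.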

[5] = NCI Yeast Anticancer Drug Screen. Data for the bub3 strain (AID 167); conditions: S. cerevisiae bub3 mutant strain, active compounds read high
Method in brief: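 Yeast carrying a defined mutation is treated with each compound, and growth is compared with that of vehicle-exposed cells to give inhibition.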

[6] = NCI Yeast Anticancer Drug Screen. Data for the mlh1 rad18 strain (AID 175); conditions: S. cerevisiae mlh1 rad18 strain growth inhibition, active compounds read high
Method in brief: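 Test agents were incubated with a yeast strain of defined genotype (DNA damage repair defect). Inhibition of growth was derived by comparison with vehicle-exposed cultures.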

[7] = at 5.0 µM (retest, dose inferred, filed as 0.5)
[8] = at 50.0 µM (retest, dose inferred, filed as 5.0)

Measured: growth inhibition

CCCCCC(CN(C)C)C(=O)/C=C/c1ccc(Cl)cc1 (configuration not stated)
inactive: [1]; [7] 21% | [2]; [7] -1% | [3]; [7] 6% | [4]; [7] -1% | [5]; [7] 5% | [6]; [7] 33%
active: [1]; [8] 99% | [1]; at 50.0 µM 99.2% | [2]; [8] 100% | [2]; at 50.0 µM 99.3% | [3]; [8] 99% | [3]; at 50.0 µM 99.3% | [4]; [8] 99% | [4]; at 50.0 µM 99.2% | [5]; [8] 98% | [5]; at 50.0 µM 99.3% | [6]; [8] 99% | [6]; at 50.0 µM 99.2%

CCCCCCCC/C=C\CCCCCCCC(=O)OCCCCC
inactive: [1]; [7] -7% | [1]; [8] 2% | [1]; at 50.0 µM 15.6% | [2]; [7] -5% | [2]; [8] 0% | [2]; at 50.0 µM 13.8% | [3]; [7] -2% | [3]; [8] 18% | [3]; at 50.0 µM 17.2% | [4]; [7] -8% | [4]; [8] -10% | [4]; at 50.0 µM 60.8% | [5]; [7] -6% | [5]; [8] -8% | [5]; at 50.0 µM 40.5% | [6]; [7] 15% | [6]; [8] 11% | [6]; at 50.0 µM 33.6%

ClC(Cl)(Cl)C(c1ccccc1)c1ccccc1
inactive: [1]; [7] 3% | [1]; [8] 30% | [2]; [7] 0% | [2]; [8] 12% | [2]; at 50.0 µM 38.5% | [3]; [7] 3% | [3]; [8] 42% | [4]; [7] 4% | [4]; [8] -3% | [4]; at 50.0 µM -17.2% | [5]; [7] -5% | [5]; [8] 5% | [5]; at 50.0 µM 16.4% | [6]; [7] 16% | [6]; [8] 15%
active: [1]; at 50.0 µM 76.8% | [3]; at 50.0 µM 71.1% | [6]; at 50.0 µM 73.8%

S=C(N/N=C/c1ccco1)NC12CC3CC(CC(C3)C1)C2
active: [1]; [8] 94% | [2]; [8] 95% | [3]; [7] 76% | [3]; [8] 96% | [4]; [8] 91% | [5]; [7] 71% | [5]; [8] 93% | [6]; [8] 94%
inactive: [1]; [7] 29% | [1]; at 50.0 µM 2.95% | [2]; [7] 24% | [2]; at 50.0 µM 8.05% | [3]; at 50.0 µM 10.9% | [4]; [7] 51% | [4]; at 50.0 µM -0.25% | [5]; at 50.0 µM 13.4% | [6]; [7] 47% | [6]; at 50.0 µM 26.2%

CCN(CC)CCNc1c(O)cc(C)c2sc3ccccc3c(=O)c12
inactive: [1]; [7] 18% | [2]; [7] 10% | [3]; [7] 7% | [4]; [7] 11% | [5]; [7] 3% | [6]; [7] 2%
active: [1]; [8] 95% | [1]; at 50.0 µM 98.5% | [2]; [8] 94% | [2]; at 50.0 µM 99% | [3]; [8] 98% | [3]; at 50.0 µM 98.8% | [4]; [8] 84% | [4]; at 50.0 µM 96.8% | [5]; [8] 84% | [5]; at 50.0 µM 97.2% | [6]; [8] 96% | [6]; at 50.0 µM 98.3%

N=c1scc(-c2ccccc2)n1/N=C/c1cccnc1
inactive: [1]; [7] 1% | [2]; [7] 3% | [3]; [7] 7% | [4]; [7] 11% | [5]; [7] 5% | [5]; at 50.0 µM 50.6% | [6]; [7] -14%
active: [1]; [8] 95% | [1]; at 50.0 µM 96.6% | [2]; [8] 96% | [2]; at 50.0 µM 86.3% | [3]; [8] 98% | [3]; at 50.0 µM 96.5% | [4]; [8] 95% | [4]; at 50.0 µM 96.2% | [5]; [8] 96% | [6]; [8] 96% | [6]; at 50.0 µM 95.8%

CCS(=O)(=O)c1ccc(NC(=O)OC2CC(C)CCC2C(C)C)cc1 (configuration not stated)
active: [1]; [8] 90% | [1]; at 50.0 µM 90.5% | [2]; [8] 94% | [2]; at 50.0 µM 91.6% | [3]; [8] 91% | [3]; at 50.0 µM 89.5% | [4]; [8] 91% | [4]; at 50.0 µM 86.7% | [5]; [8] 94% | [5]; at 50.0 µM 90.8% | [6]; [8] 92% | [6]; at 50.0 µM 92.1%
inactive: [1]; [7] 14% | [2]; [7] 18% | [3]; [7] 15% | [4]; [7] 12% | [5]; [7] 11% | [6]; [7] 20%

CCOC(=O)C(CC)(CCc1ccccc1[N+](=O)[O-])C(=O)OCC
inactive: [1]; [7] 8% | [1]; [8] -24% | [1]; at 50.0 µM 61.2% | [2]; [7] -3% | [2]; [8] -2% | [2]; at 50.0 µM -6.6% | [3]; [7] 9% | [3]; [8] 37% | [3]; at 50.0 µM 39.2% | [4]; [7] 0% | [4]; [8] -17% | [4]; at 50.0 µM -18.1% | [5]; [7] 6% | [5]; [8] 24% | [6]; [7] 17% | [6]; [8] 13% | [6]; at 50.0 µM 60.9%
active: [5]; at 50.0 µM 75.9%

O=CC(O)CN1CCCC1 (configuration not stated)
inactive: [1]; [7] -2% | [1]; [8] 11% | [1]; at 50.0 µM 49.6% | [2]; [7] 0% | [2]; [8] 14% | [2]; at 50.0 µM 53.2% | [3]; [7] 2% | [3]; [8] 8% | [4]; [7] -4% | [4]; [8] 6% | [5]; [7] -4% | [5]; [8] 25% | [5]; at 50.0 µM 12.7% | [6]; [7] 1% | [6]; [8] 16%
active: [3]; at 50.0 µM 87.7% | [4]; at 50.0 µM 96.8% | [6]; at 50.0 µM 92.9%
